Reference: PubChem BioAssay AID1159580 (chemical genetic matrix, 2015)
About 2,000 (36%) of roughly 5,500 compounds were called active. Inconclusive results (about 18%) are left out. No stated cut-off is given here; in the data, active means normalized growth mostly below about 0.91 (no sharp cut-off); inconclusive means no clear call, values can overlap the other calls; inactive means mostly above about 0.92. The list shows a part of the results.

Test: chemical genetic growth profiling, strain panel (AID 1159580);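 further: tested at 20 µM; growth read once vehicle control cultures reached saturation at 30 °C; 1 = growth at the plate median or of vehicle wells; lower values mean less growth of the strain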
Details: growth OD

Measured: normalized growth

N#Cc1c(Cl)c(Cl)c(Cl)c(C#N)c1Cl
inactive: S. cerevisiae deletion strains, locus YJR075W, strain HOC1, hits give low values 0.999 | S. cerevisiae deletion strains, locus YKL009W, strain mrt4, hits give low values 0.976 | S. cerevisiae deletion strains, locus YKL068W, hits give low values 0.989 | S. cerevisiae deletion strains, locus YKL085W, strain MDH1 (second series), hits give low values 0.989 | S. cerevisiae deletion strains, locus YKL085W, strain MDH1, hits give low values 0.989 | S. cerevisiae deletion strains, locus YKL190W, strain CNB1, hits give low values 1.01 | S. cerevisiae deletion strains, locus YKR001C, strain vps1, hits give low values 0.983 | S. cerevisiae deletion strains, locus YLR039C, strain RIC1, hits give low values 1 | S. cerevisiae deletion strains, locus YLR058C, strain SHM2, hits give low values 0.994 | S. cerevisiae deletion strains, locus YLR102C, strain apc9, hits give low values 0.981 | S. cerevisiae deletion strains, locus YLR262C, strain YPT6, hits give low values 1.02 | S. cerevisiae deletion strains, locus YLR268W, strain sec22, hits give low values 0.998 | S. cerevisiae deletion strains, locus YLR330W, strain CHS5, hits give low values 0.996 | S. cerevisiae deletion strains, locus YLR342W, strain FKS1 (second series), hits give low values 0.993 | S. cerevisiae deletion strains, locus YLR371W, strain rom2, hits give low values 0.975 | S. cerevisiae deletion strains, locus YLR418C, strain cdc73, hits give low values 0.995 | S. cerevisiae deletion strains, locus YML016C, strain PPZ1, hits give low values 0.998 | S. cerevisiae deletion strains, locus YML032C, strain rad52, hits give low values 0.968 | S. cerevisiae deletion strains, locus YML124C, strain tub3, hits give low values 0.984 | S. cerevisiae deletion strains, locus YMR078C, strain ctf18, hits give low values 0.969 | S. cerevisiae deletion strains, locus YMR223W, strain ubp8, hits give low values 0.975 | S. cerevisiae deletion strains, locus YMR263W, strain SAP30, hits give low values 1 | S. cerevisiae deletion strains, locus YMR307W, strain GAS1, hits give low values 0.902 | S. cerevisiae deletion strains, locus YNL067W, strain RPL9B, hits give low values 1 | S. cerevisiae deletion strains, locus YNL128W, strain TEP1, hits give low values 0.997 | S. cerevisiae deletion strains, locus YNL153C, strain GIM3, hits give low values 1.01 | S. cerevisiae deletion strains, locus YNL233W, strain BNI4, hits give low values 1 | S. cerevisiae deletion strains, locus YNL250W, strain rad50, hits give low values 0.98 | S. cerevisiae deletion strains, locus YNL271C, strain bni1, hits give low values 0.974 | S. cerevisiae deletion strains, locus YNL298W, strain CLA4, hits give low values 0.971 | S. cerevisiae deletion strains, locus YNL307C, strain MCK1, hits give low values 0.981 | S. cerevisiae deletion strains, locus YNL322C, strain KRE1, hits give low values 0.997 | S. cerevisiae deletion strains, locus YNR052C, strain pop2, hits give low values 0.978 | S. cerevisiae deletion strains, locus YOL006C, strain TOP1, hits give low values 1.01 | S. cerevisiae deletion strains, locus YOL012C, strain htz1 1.56 | S. cerevisiae deletion strains, locus YOL147C, strain pex11, hits give low values 0.989 | S. cerevisiae deletion strains, locus YOR061W, strain CKA2, hits give low values 1.01 | S. cerevisiae deletion strains, locus YOR069W, strain VPS5, hits give low values 0.999 | S. cerevisiae deletion strains, locus YOR136W, strain idh2, hits give low values 0.977 | S. cerevisiae deletion strains, locus YOR144C, strain elg1, hits give low values 0.981 | S. cerevisiae deletion strains, locus YOR184W, strain ser1, hits give low values 0.965 | S. cerevisiae deletion strains, locus YOR316C, strain cot1, hits give low values 0.984 | S. cerevisiae deletion strains, locus YPL055C, strain LGE1, hits give low values 1.01 | S. cerevisiae deletion strains, locus YPL241C, strain CIN2, hits give low values 1 | S. cerevisiae deletion strains, locus YPR119W, strain clb2, hits give low values 0.985 | S. cerevisiae deletion strains, locus YPR141C, strain kar3, hits give low values 0.978 | S. cerevisiae deletion strains, locus YPR163C, strain tif3, hits give low values 0.98 | S. cerevisiae deletion strains, locus YPR167C, strain met16, hits give low values 0.989 | S. cerevisiae deletion strains, strain wtn01, hits give low values 0.99 | S. cerevisiae strains, strain wild type, hits give low values 0.997
active: S. cerevisiae deletion strains, locus YKL160W, strain elf1, hits give low values 0.0734 | S. cerevisiae deletion strains, locus YKR026C, strain gcn3, hits give low values 0.0728 | S. cerevisiae deletion strains, locus YKR091W, strain srl3, hits give low values 0.0738 | S. cerevisiae deletion strains, locus YLL001W, strain dnm1, hits give low values 0.0739 | S. cerevisiae deletion strains, locus YLL026W, hits give low values 0.068 | S. cerevisiae deletion strains, locus YLL041C, strain sdh2, hits give low values 0.0683 | S. cerevisiae deletion strains, locus YLR027C, strain aat2, hits give low values 0.072 | S. cerevisiae deletion strains, locus YLR113W, strain HOG1, hits give low values 0.153 | S. cerevisiae deletion strains, locus YLR221C, strain rsa3, hits give low values 0.0754 | S. cerevisiae deletion strains, locus YLR258W, strain gsy2, hits give low values 0.0732 | S. cerevisiae deletion strains, locus YLR262C, strain YPT6 (second series), hits give low values 0.0948 | S. cerevisiae deletion strains, locus YLR320W, strain mms22, hits give low values 0.0991 | S. cerevisiae deletion strains, locus YLR342W, strain FKS1, hits give low values 0.0799 | S. cerevisiae deletion strains, locus YLR357W, strain rsc2, hits give low values 0.146 | S. cerevisiae deletion strains, locus YLR370C, strain arc18, hits give low values 0.0758 | S. cerevisiae deletion strains, locus YLR384C, strain iki3, hits give low values 0.0759 | S. cerevisiae deletion strains, locus YML120C, strain ndi1, hits give low values 0.0696 | S. cerevisiae deletion strains, locus YMR058W, strain fet3, hits give low values 0.074 | S. cerevisiae deletion strains, locus YMR125W, strain sto1, hits give low values 0.0959 | S. cerevisiae deletion strains, locus YMR129W, hits give low values 0.0707 | S. cerevisiae deletion strains, locus YMR205C, strain PFK2, hits give low values 0.111 | S. cerevisiae deletion strains, locus YMR231W, strain pep5, hits give low values 0.0788 | S. cerevisiae deletion strains, locus YNL071W, strain lat1, hits give low values 0.0711 | S. cerevisiae deletion strains, locus YNL183C, strain NPR1, hits give low values -0.00756 | S. cerevisiae deletion strains, locus YNL209W, strain ssb2, hits give low values 0.0719 | S. cerevisiae deletion strains, locus YNL248C, strain rpa49, hits give low values 0.0922 | S. cerevisiae deletion strains, locus YNL322C, strain KRE1 (second series), hits give low values 0.0768 | S. cerevisiae deletion strains, locus YNR049C, strain mso1, hits give low values 0.0681 | S. cerevisiae deletion strains, locus YOR001W, strain rrp6, hits give low values 0.0917 | S. cerevisiae deletion strains, locus YOR070C, strain gyp1, hits give low values 0.0717 | S. cerevisiae deletion strains, locus YOR080W, strain dia2, hits give low values 0.0799 | S. cerevisiae deletion strains, locus YOR083W, strain WHI5, hits give low values 0.0798 | S. cerevisiae deletion strains, locus YOR106W, strain vam3, hits give low values 0.0853 | S. cerevisiae deletion strains, locus YOR231W, strain MKK1, hits give low values 0.13 | S. cerevisiae deletion strains, locus YOR265W, strain rbl2, hits give low values 0.0688 | S. cerevisiae deletion strains, locus YOR270C, strain vph1, hits give low values 0.122 | S. cerevisiae deletion strains, locus YOR290C, strain snf2, hits give low values 0.0764 | S. cerevisiae deletion strains, locus YPL051W, strain arl3, hits give low values 0.0808 | S. cerevisiae deletion strains, locus YPL078C, strain atp4, hits give low values 0.081 | S. cerevisiae deletion strains, locus YPL106C, strain sse1, hits give low values 0.126 | S. cerevisiae deletion strains, locus YPL240C, strain hsp82, hits give low values 0.0722 | S. cerevisiae deletion strains, locus YPL256C, strain CLN2, hits give low values 0.186
